Experiments:
Experiment in all cases: phenotypically active (imaging signature differs from DMSO and reproducible) at any of 0.3-9 uM (binary (1 = active, 0 = inactive)); higher = active
Conditions in all cases: treatment time: 24 h
[1] = test system: A549-ACTB-RAB5A
Summary of the method: (§1)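 Fifteen gene-edited A549, HepG2 and WPMY1 reporter lines (BFP segmentation plus GFP and RFP/FusionRed markers) were treated at 0.3, 1, 3 or 9 µM for 24 h, four wells each, then imaged live. Live-cell features per well were normalised to DMSO control wells. Deviation required ≥3 of 4 wells beyond the 95th percentile of DMSO Euclidean distances, and reproducibility required median replicate Pearson correlation above the 95th percentile of non-replicates. Phenotypic activity needed both criteria.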

[2] = test system: A549-CANX-COX4
Summary of the method: as §1

[3] = test system: A549-GM130-SQSTM1
Summary of the method: as §1

[4] = test system: A549-TP53BP1-CLTA
Summary of the method: as §1

[5] = test system: A549-TUBA1B-RELA
Summary of the method: as §1

[6] = test system: HepG2-ACTB-RAB5A
Summary of the method: as §1

[7] = test system: HepG2-CANX-COX4
Summary of the method: as §1

[8] = test system: HepG2-GM130-SQSTM1
Summary of the method: as §1

[9] = test system: HepG2-TP53BP1-CLTA
Summary of the method: as §1

[10] = test system: HepG2-TUBA1B-RELA
Summary of the method: as §1

[11] = test system: WPMY1-ACTB-RAB5A
Summary of the method: as §1

[12] = test system: WPMY1-CANX-COX4
Summary of the method: as §1

[13] = test system: WPMY1-GM130-SQSTM1
Summary of the method: as §1

[14] = test system: WPMY1-TP53BP1-CLTA
Summary of the method: as §1

[15] = test system: WPMY1-TUBA1B-RELA
Summary of the method: as §1

Measured: phenotypically active

O=c1ccc2ccc3occc3c2o1 [Angelicin]
inactive: [1] 0 | [2] 0 | [3] 0 | [4] 0 | [5] 0 | [6] 0 | [7] 0 | [8] 0 | [9] 0 | [10] 0 | [11] 0 | [12] 0 | [13] 0 | [14] 0 | [15] 0

Cc1ccc(C[N+](C)(C)C)o1 [5-Methylfurmethiodide]
inactive: [1] 0 | [2] 0 | [3] 0 | [4] 0 | [5] 0 | [6] 0 | [7] 0 | [8] 0 | [9] 0 | [10] 0 | [11] 0 | [12] 0 | [13] 0 | [14] 0 | [15] 0

CCN(C)C(=O)Oc1cccc([C@H](C)N(C)C)c1 [rivastigmine]
inactive: [1] 0 | [2] 0 | [3] 0 | [4] 0 | [5] 0 | [6] 0 | [7] 0 | [8] 0 | [9] 0 | [10] 0 | [11] 0 | [12] 0 | [13] 0 | [14] 0 | [15] 0

CN1[C@@H]2CC(=O)C[C@H]1[C@H](O)C2 [6-Hydroxytropinone]
inactive: [1] 0 | [2] 0 | [3] 0 | [4] 0 | [5] 0 | [6] 0 | [7] 0 | [8] 0 | [9] 0 | [10] 0 | [11] 0 | [12] 0 | [13] 0 | [14] 0 | [15] 0

COc1c2c(cc3c1OCO3)CC[N+](C)=C2 [Cotarnine chloride]
inactive: [1] 0 | [2] 0 | [3] 0 | [4] 0 | [5] 0 | [6] 0 | [7] 0 | [8] 0 | [9] 0 | [10] 0 | [11] 0 | [12] 0 | [13] 0 | [14] 0 | [15] 0

N[C@H]1C[C@@H]1c1ccccc1 [tranylcypromine]
inactive: [1] 0 | [2] 0 | [3] 0 | [4] 0 | [5] 0 | [6] 0 | [7] 0 | [8] 0 | [9] 0 | [10] 0 | [11] 0 | [12] 0 | [13] 0 | [14] 0 | [15] 0

OCC[N+]12CN3CN(CN(C3)C1)C2
inactive: [1] 0 | [2] 0 | [3] 0 | [4] 0 | [5] 0 | [6] 0 | [7] 0 | [8] 0 | [9] 0 | [10] 0 | [11] 0 | [12] 0 | [13] 0 | [14] 0 | [15] 0

CCN1C[C@@]2(COC)C3[C@@H](OC)[C@H]4[C@H]1C3([C@@H]1C[C@@]3(O)[C@H](OC(=O)c5ccccc5)[C@@H]1[C@]4(OC(C)=O)[C@@H](O)[C@@H]3OC)[C@H](OC)C[C@H]2O [Aconitine]
inactive: [1] 0 | [2] 0 | [3] 0 | [4] 0 | [5] 0 | [6] 0 | [7] 0 | [8] 0 | [9] 0 | [10] 0 | [11] 0 | [12] 0 | [13] 0 | [14] 0 | [15] 0

CCCCCOc1ccc(C(=O)c2cccc3ccccc23)c2ccccc12
inactive: [1] 0 | [2] 0 | [3] 0 | [4] 0 | [5] 0 | [6] 0 | [7] 0 | [8] 0 | [9] 0 | [10] 0 | [11] 0 | [12] 0 | [13] 0 | [14] 0 | [15] 0

COc1ccc2c3c1O[C@H]1C(=O)CC[C@@]4(O)[C@@H](C2)N(C)CC[C@]314 [oxycodone]
inactive: [1] 0 | [2] 0 | [3] 0 | [4] 0 | [5] 0 | [6] 0 | [7] 0 | [8] 0 | [9] 0 | [10] 0 | [11] 0 | [12] 0 | [13] 0 | [14] 0 | [15] 0

COc1ccc2c3c1O[C@H]1C(=O)CC[C@H]4[C@@H](C2)N(C)CC[C@]314 [hydrocodone]
inactive: [1] 0 | [2] 0 | [3] 0 | [4] 0 | [5] 0 | [6] 0 | [7] 0 | [8] 0 | [9] 0 | [10] 0 | [11] 0 | [12] 0 | [13] 0 | [14] 0 | [15] 0
